Drawing on PubChem BioAssay (NCI), this text covers growth for 7 compounds.

What all share (experiment): NCI-60 one-dose screen, 48 h (100 = growth as untreated, 0 = no growth, -100 = all killed)
Holding throughout (conditions): 10 µM unless noted

Test [1] has as its system DU-145 prostate.
For test [2], the system named is K-562 leukemia.
The test system of test [3] is MALME-3M melanoma.
Test [4] relates to MDA-MB-231 breast.
Test [5] deals with RXF 393 renal.
The subject of test [6] is SF-268 CNS.
Test [7] relates to SF-295 CNS.
The subject of test [8] is SF-539 CNS.
Test [9] relates to UACC-257 melanoma.
Test [10] deals with M14 melanoma.
In test [11] the test system is HCT-15 colon.
The test system of test [12] is HT29 colon.
The test system of test [13] is SNB-75 CNS.
The subject of test [14] is SNB-19 CNS.
Test [15] has as its system U251 CNS.
Test [16] deals with PC-3 prostate.
In test [17] the test system is SK-MEL-5 melanoma.
In test [18] the test system is UACC-62 melanoma.
Test [19] relates to LOX IMVI melanoma.
Test [20] has as its system SK-MEL-28 melanoma.

The structures appear in SMILES notation. Compounds without any hit were thinned out: in the full panel of roughly 83,000, 20% have a hit.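 Activity criterion: percent growth below 10, measured after cells in 96-well plates were exposed to a single compound concentration for 48 hours.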 Unmarked numbers belong to inactive results. The source made the active and inactive calls.

As to `COc1ccc2c3ccnc(C(F)(F)F)c3n(CCCCN)c2c1`, the growth in [1] was 71.4%; in [2], 71.1%; in [3], 43.7%; in test [4], 41.5%; in test [5] it was 49.8%; in test [6] it was 67.5%. In addition, the growth in test [7] was 59.7%; in [8] it was 34.6%; in test [9], 37.9%; in test [10], 23.6%; in test [11] it was 62.9%; in test [12], 22.6%. For the same compound, the growth in test [13] is 49.2%; in [14] it was 68%; in [15], 46.4%; in test [16] it was 22.8%; in test [17], 70.7%; in [18] it was 39.2%. Further, the growth in test [19] is 32.3%; in test [20] it was 38.6%.

With `CC(C)c1ccc(C(=O)Nc2sc3c(c2C#N)CCC(=O)C3)cc1`, the growth is 43.9% in [1]; 1.57% (active) in test [2]; -41.2% (active) in test [3]; -39.6% (active) in test [4]; -38.5% (active) in test [5]; 26.9% in test [6]. Also, the growth in test [7] is -7.58% (active); in test [8], -48.4% (active); in [9] it was -2.97% (active); in [10] it was -6.52% (active); in test [11], -24.5% (active); in test [12], 8.34% (active). Moreover, the growth in test [13] was -42.1% (active); in [14], 11.4%; in test [15] it was 15%; in [16] it was 1.47% (active); in [17], -62.9% (active); in test [18] it was -27.8% (active). Moreover, the growth in test [19] was 16.7%; in test [20] it was 22.3%.

With `C[C@]12CCc3nc(Nc4ccccc4)sc3C1=CC[C@@H]1[C@@H]2CC[C@]2(C)/C(=N/NC(N)=S)CC[C@@H]12`, the growth in test [1] is 36.3%; in test [2], 9.46% (active); in [3], 69.5%; in test [4], 56.3%; in test [5], -8.56% (active); in [6] it was 49.3%. For the same compound, the growth is 21.2% in [7]; 37.3% in test [8]; 67.9% in test [9]; 73.1% in test [10]; -11.6% (active) in test [11]; 5.72% (active) in test [12]. The growth in [13] was 35.3%; in [14], 62.1%; in test [15], 37.3%; in [16], 26.6%; in test [17] it was 38.1%; in test [18], 42.6%. The growth in test [19] was 69.6%; in [20], 63.6%.

As to `Cc1cc2c(C(C)C)c(O)c(O)c(C=NCc3ccoc3)c2c(O)c1-c1c(C)cc2c(C(C)C)c(O)c(O)c(C=NCc3ccco3)c2c1O`, the growth in test [1] is 49.1%; in [2], 9.26% (active); in [3], 66.4%; in [4], 31.8%; in test [5], 58.7%; in test [6], 34.9%. Also, the growth was 22% in test [7]; 60.2% in test [8]; 80.9% in test [9]; 65.4% in test [10]; 19.5% in test [11]; 31.2% in test [12]. Also, the growth was 64.9% in test [13]; 19.8% in test [14]; 25.6% in test [15]; 29.7% in test [16]; 91.7% in test [17]; 67.9% in test [18]. Besides, the growth in test [19] is 37%; in test [20], 70.3%.

In the case of `Cn1cc(-c2noc(C(=O)c3cn(C)c4ncc(Br)cc34)n2)c2ccccc21`, the growth in test [1] was 100%; in test [2], 102%; in test [3], 80.5%; in [4], 79.1%; in [5], 104%; in test [6] it was 94.6%. Besides, the growth in [7] was 101%; in test [8], 87.1%; in [9], 96.7%; in [10], 99.4%; in [11], 97.7%; in test [12] it was 105%. The growth in test [13] was 77.9%; in [14] it was 96.6%; in test [15], 93.8%; in [16], 92.3%; in [17], 95.6%; in test [18], 89.3%. Besides, the growth was 96.8% in [19] and 101% in test [20].

In the case of `Cc1ccccc1-n1nnc(C(=O)Nc2nc3ccc(F)cc3s2)c1C`, the growth was 66.9% in test [1]; 35.3% in [2]; 50.6% in [3]; 82% in [4]; 65.6% in test [5]; 73% in [6]. The growth in test [7] was 60.5%; in test [8] it was 79.9%; in test [9], 55.7%; in test [10] it was 49.3%; in test [11], 61.1%; in test [12] it was 73.2%. The growth in [13] was 64%; in test [14], 63.7%; in [15], 76.8%; in test [16], 47.5%; in test [17], 24.5%; in [18], 59.2%. Moreover, the growth is 75% in test [19] and 57.3% in [20].

`C=C(C)[C@@H]1CC[C@]2(C(=O)NCCNCCNCCN)CC[C@]3(C)[C@H](CC[C@@H]4[C@@]5(C)CC[C@H](O)C(C)(C)[C@@H]5CC[C@]43C)[C@@H]12`: the growth in test [1] was -8.34% [100 µM] (active); in [2] it was -15.8% [100 µM] (active); in test [3] it was -100% [100 µM] (active); in test [4] it was -56.9% [100 µM] (active); in test [5], -82.9% [100 µM] (active); in test [6], -31% [100 µM] (active). Also, the growth was -84.7% [100 µM] (active) in [7]; -100% [100 µM] (active) in test [8]; -39.6% [100 µM] (active) in test [9]; -31% [100 µM] (active) in test [10]; -24.8% [100 µM] (active) in test [11]; -39.6% [100 µM] (active) in test [12]. Also, the growth in test [13] was -79.3% [100 µM] (active); in test [14], -74.5% [100 µM] (active); in [15], -71.6% [100 µM] (active); in test [16], 1.07% [100 µM] (active); in test [17], -90.1% [100 µM] (active); in test [18], -100% [100 µM] (active). In addition, the growth is -41% [100 µM] (active) in test [19] and -98.7% [100 µM] (active) in test [20].
